This is a sample that favours compounds with a hit; in the whole collection about 4.2% have one here.
V-ATPase pH: regulators of yeast V-ATPase proton transport | S. cerevisiae, pHLuorin cytosolic pH fluorescence | response, % at 10 µM | 350,000 compounds, 0.37% hits; in the data active means response mostly above about 7.3%, no sharp cut-off; inactive means mostly below about 5.4%; further: actives read high
TIM10 inh: TIM10 yeast growth inhibition | AID 463195 | inhibition, % at 10 µM | S. cerevisiae TIM10 strain growth, BacTiter-Glo luminescence, 24 h | 330,000 compounds, 1.4% hits;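 active means inhibition of 40% or more at the single tested concentration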;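 further: wild-type TIM10 isogenic control strain grown at permissive 25 °C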
tim10-1 inh: growth inhibitors of tim10-1 mutant yeast; S. cerevisiae tim10-1 ts strain growth, BacTiter-Glo, 24 h; inhibition, % at 20 µM; AID 463190; 330,000 compounds, 2.2% hits;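 active means inhibition of at least 40%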;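 further: mutant grown at 25 °C; 0% = DMSO wells with yeast and 100% = wells holding no yeast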
tim23-1 inh: inhibits growth of tim23-1 mutant yeast | inhibition, % at 20 µM | 330,000 compounds, 1.3% hits | S. cerevisiae tim23-1 growth, BacTiter-Glo luminescence, 24 h;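 active means growth inhibition of the mutant yeast at or above 50%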;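 further: temperature-sensitive mutant grown at 25 °C; plate controls were DMSO-treated mutant yeast for no effect and medium wells lacking yeast for full effect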
NALP3 yeast inh: blocks the NALP3 inflammasome reconstituted in yeast; Yeast reconstituted NLRP3/ASC/caspase-1, beta-gal luminescence, 24 h; inhibition, % at 10 µM; 330,000 compounds, 0.39% hits;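 active means inhibition of 50% or more; inactive means inhibition below 50%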;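 further: plate controls were induced DMSO wells for no effect and uninduced yeast grown without galactose for full effect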
NALP1 yeast inh: NALP1 inhibition; S. cerevisiae NALP1/ASC/caspase-1 growth, X-gal OD620, 72 h; inhibition, % at 10 µM; 280,000 compounds, 0.61% hits; in the data active means inhibition mostly above about 24%, no sharp cut-off; inactive means mostly below about 32%
tim23-1 confirm: tim23-1 yeast growth inhibition, confirmed; 4,400 compounds, 83% hits; S. cerevisiae tim23-1 growth, BacTiter-Glo luminescence, 24 h; inhibition, % at 20 µM; shares compounds with tim23-1 inh;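 active means inhibition above about 39% in either of two replicate wells at 20 µM, limit read from the data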;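 further: temperature-sensitive tim23-1 mutant grown at 25 °C; 0% = DMSO wells with yeast and 100% = medium wells without yeast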
The depositor's hits bear a star; . = no result given.

SMILES	V-ATPase pH	TIM10 inh	tim10-1 inh	tim23-1 inh	NALP3 yeast inh	NALP1 yeast inh	tim23-1 confirm
COc1ccc(CCNS(=O)(=O)c2ccc(Br)cc2)cc1	-4	-2	35	52*	25	4	30
CC(=O)c1c(O)c2ccccc2n(Cc2ccccc2)c1=O	0	11	28	56*	17	2	36
CCN(CC(=O)Nc1ccccc1OC)C(=O)CSCC(=O)Nc1cccc(C)c1	-5	.	.	.	.	.	.
COc1ccc(C2=C(C=O)Cc3ccccc3O2)cc1	0	25	33	51*	40	.	53*
COc1cc(C(=O)NCC2CCCN2S(=O)(=O)c2cccs2)cc(OC)c1OC (stereo not drawn)	-3	1	-12	0	22	.	.
C/C(=N\NC(=O)C(=O)Nc1c(C)n(C)n(-c2ccccc2)c1=O)c1ccncc1	1	5	-4	-3	7	6	.
Cc1ccc(C(=O)Nc2nc(-c3ccccn3)cs2)s1	-1	1	10	62*	40	.	55*
COc1cccc2sc3cc(NCc4ccc5c(c4)OCO5)ccc3c(=O)c12	-4	17	-33	68*	28	.	56*
CC(C)N1C(=O)CSC1c1ccc(Br)cc1 (stereo not drawn)	1	16	17	10	-3	10	.
Cc1cc(N2CCCCCC2)n2nc(C)c(-c3ccccc3)c2n1	2	38	30	57*	21	7	51*
O=C(Nc1ccccc1C(=O)Nc1ccc(Br)cn1)c1ccccc1Cl	1	18	37	52*	22	.	54*
CC1CCCCC1NC(=S)NC(=O)c1cccs1 (stereo not drawn)	1	39	25	52*	-12	.	54*
NS(=O)(=O)c1ccc(CCNS(=O)(=O)Cc2ccc(Cl)cc2)cc1	-1	-7	0	4	8	-41	.
Cc1cc(=O)[nH]c(SCc2ccc(Cl)cc2Cl)n1	0	19	0	15	19	14	.
O=C(Nc1ccc2nn(-c3ccccc3)nc2c1)c1cccnc1	-3	8	-13	52*	37	20	37
O=C(O)c1ccccc1SC1CC(=O)N(c2cccc3ccccc23)C1=O (stereo not drawn)	-3	.	.	.	.	.	.
Cc1ccc(S(=O)(=O)N2C(=O)[C@@H]3Cc4ccccc4CN3C2=O)cc1	-1	14	23	51*	12	3	41*
O=S(=O)(N/N=C\C=C\c1ccccc1)c1ccc(Br)cc1	1	18	34	56*	6	-3	42*
CCCCN(C(=O)c1ccncc1)c1c(N)n(CCC)c(=O)[nH]c1=O	-2	-7	13	1	12	.	.
Cc1ccc(-c2nc(Nc3cccc(O)c3)c3ccccc3n2)cc1	-1	22	16	83*	25	22	-21
CO/N=C/CC(=O)c1ccc([N+](=O)[O-])c(CS(=O)(=O)c2ccc(Cl)cc2)c1	-1	7	25	22	22	22	.
Cc1ccnc(NC(=O)c2cccc(NC(=O)c3ccccc3C)c2)c1	-4	5	-3	11	11	11	.
CC(C)Cn1c(/C=C/c2ccccc2)nc2ccccc21	-2	39	39	56*	41	34	46*
O=C(O)CC1(CC(=O)Nc2ccc(F)c(Cl)c2)CCCCC1	-4	1	7	15	-7	-4	.
c1ccc(CN2c3ccccc3-c3nc4ccccc4n3C2c2ccccn2)cc1 (stereo not drawn)	0	33	37	33	-6	16	.
SMILES	V-ATPase pH	TIM10 inh	tim10-1 inh	tim23-1 inh	NALP3 yeast inh	NALP1 yeast inh	tim23-1 confirm
Cn1c(=NC(=O)CCl)sc2ccccc21	-1	13	34	57*	29	0	36
CC(=O)Oc1cccc(N2C(=O)c3cccc4c([N+](=O)[O-])ccc(c34)C2=O)c1	-20	39	33	51*	-4	13	51*
O=C(O)c1cccc(-c2ccc(/C=N/n3cnc4sc5c(c4c3=O)CCCC5)o2)c1	.	0	29	52*	3	.	22
CN(C)CCCN(C(=O)c1ccc(Br)s1)c1nc2cc3c(cc2s1)OCO3	1	2	27	23	12	3	.
Cc1ccc(OCC(=O)Nc2cc(S(=O)(=O)N3CCOCC3)ccc2Cl)c([N+](=O)[O-])n1	1	2	3	-8	5	.	.
Cc1cc(C(=O)CCl)c(C)n1CCc1ccc(Cl)cc1	-2	0	4	55*	-97	-8	53*
COc1ccc(C(=O)c2sc(Nc3ccccc3F)nc2N)cc1	2	6	23	50*	6	-7	54*
COc1ccc(O)c(CN2CCC(n3nccc3NC(=O)C3CCCC3)CC2)c1	1	2	2	10	7	10	.
O=C(CCCN1C(=O)/C(=C/c2ccccc2)SC1=S)Nc1cccc(O)c1	-3	33	38	50*	12	-15	50*
O=S1(=O)N[C@@H](Cc2ccccc2)COc2cc(Br)ccc21	0	3	26	70*	.	.	42*
CC(C)(C)c1nnc(N/N=C/c2ccccc2O)n(N)c1=O	1	37	34	62*	-3	9	47*
Nc1nc2ccccc2n1/N=C/c1ccc(-c2ccccc2)o1	1	38	14	55*	19	7	18
COc1cc(/C=C/C(=O)OCC(=O)c2ccc(OC(F)F)cc2)ccc1O	2	10	-9	65*	18	.	54*
CCN(CC)C1CCCCC1NS(=O)(=O)c1ccc(Cl)cc1 (stereo not drawn)	-1	-3	6	-2	8	9	.
Cc1ccccc1CSc1nnc2ccc(-c3ccncc3)nn12	8	-3	-4	15	-3	-14	.
Cc1c(Cc2ccccc2)c(=O)oc2c(C)c(OCc3nn[nH]n3)ccc12	0	6	4	17	14	12	.
NC(=S)N/N=C/c1coc2cc(Br)ccc2c1=O	-3	32	28	58*	5	0	58*
O=C(NC1CCCC1)C(c1cccs1)N(C(=O)c1csnn1)c1ccccc1F (stereo not drawn)	-2	8	-8	3	13	-3	.
Fc1ccc(CSc2nc3ccccc3[nH]2)c2ccccc12	8	39	32	56*	41	9	55*
Cc1sc2ncnc(Sc3nnnn3-c3ccccc3)c2c1C	1	28	38	33	38	18	.

Screening data deposited in PubChem by several laboratories.
